Casp1 inh – allosteric or competitive inhibitors of human caspase-1; P29466; Caspase-1 enzyme, Ac-WEHD-AFC fluorogenic rate; Potency, µM (highest dose often 57.5 µM), for inactives: at the top dose activity change, negative = inhibition, actives largely listed as inhibitors; hit rate 0.03% among 75,000;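 note: potency is the fitted concentration of half-maximal effect; plate controls were vehicle for no effect and no substrate for full effect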
Epigenetic mod – epigenetic GFP locus derepression in mouse cells; mouse C127i GFP locus derepression, cytometry, 30 h; Potency, µM (doses to about 46.1 µM), for inactives: at the top dose GFP derepression (activation); hit rate 0.09% among 68,000; note: % of control where 0% means no effect
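Murine C127i mammary cells carrying a silenced, stably integrated CMV-driven GFP reporter were treated with compound for 30 hours at 37 C. After PBS washes, GFP-positive cells were counted by laser-scanning microplate cytometry.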
UbGFP stabilizer – inhibits proteasome, raising ubiquitin-GFP reporter fluorescence; Ubiquitin-GFP reporter cells, proteasome inhibition, GFP fluorescence; response scale: untreated = 0%, 10 µM MG-132 = 100%; Potency, µM (series often up to 45.9 µM), for inactives: top-dose activation (GFP accumulation), actives largely listed as activators; AID 526; 67,000 tested, under 10 active; active = well fitted activation curve with a large enough effect, not every such curve was filed as active; inconclusive = small, poorly fitted or top-dose-only effect, or another doubt; inactive = no such curve, though single readings can be large or run the other way; note: potency is the fitted concentration of half-maximal effect
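Proteasome block read as GFP accumulation: ubiquitin(G76V)-GFP U2OS cells exposed to compound (2.9 nM–46 uM) for 4 hr at 37 C. Normalization used untreated cells as 0% and 10 uM MG-132 as 100%; concentration-response curves fitted.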
HBB splicing – modulators of hemoglobin beta chain splicing; AID 925; HBB splicing reporter cell assay, activation; EGFP reporter with mutant IVS2-654 intron; response scale: normalised to 500 nM splice-correcting PNA; hit rate 0.06% among 65,000; Potency, µM (doses to about 46.1 µM), inactives show top-dose activation, most hits filed as activators; note: potency is the fitted concentration of half-maximal effect; 0% is about no effect
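HeLa cells stably expressing EGFP interrupted by mutant beta-globin intron 2 (IVS2-654), 500/well in 2% FCS. Treated with compound for 2 days at 37C. Splicing correction scored as total well GFP intensity (488 nm excitation, 500-520 nm emission); 500 nM antisense PNA served as control.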
USP2a inhib – inhibitors of human ubiquitin-specific protease USP2a | hit rate 0.1% among 60,000 | USP2a enzymatic assay, qHTS inhibition | Potency, µM (titrated, usually from 38.3 µM), inactives show top-dose activity change, negative = inhibition, usual class: inhibitors | AID 927; note: potency is the fitted concentration of half-maximal effect; nearly all actives have a fitted effect of over 60% in size
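Coupled readout: USP2-cleaved Ub-PLA2 (20nM final) turns over NBD C6-HPC (20uM final), Ex 460nm/Em 535nm after 2.5 h, time-zero read flagging artifacts. Enzyme (20nM final, pH 8.0 Tris) given 30 min RT with compound first; NEM defines full inhibition.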
Casp7 inh – allosteric or competitive inhibitors of human caspase-7; P55210; recombinant caspase-7, Ac-DEVD-AFC fluorescence rate; Potency, µM (top dose mostly 57.5 µM), inactives show top-dose activity change, negative = inhibition, actives largely listed as inhibitors; hit rate 0.02% among 75,000; AID 889; active = well fitted inhibition curve with a large enough effect in the main read-out, with a control signal flat, not every such curve was filed as active; inconclusive = small, poorly fitted or top-dose-only effect, or a change in a side signal; note: potency is the fitted concentration of half-maximal effect; % of control where 0% means no effect
Numbers without * were called inactive; u = inconclusive; x = no result shown; [ ] = another dose, or the depositor's remark. A selection: hits, their analogues and other compounds. The true share with any hit is near 0.24%. Unless noted, calls come from the whole dose curve; as a rule, active = well fitted curve in the direction sought with a large enough effect; inconclusive = small, poorly fitted or top-dose-only effect, or another doubt; inactive = no such curve, though single readings can be large; an effect the other way counts as inactive or inconclusive.

SMILES | Casp1 inh | Epigenetic mod | UbGFP stabilizer | HBB splicing | USP2a inhib | Casp7 inh
CN1C[C@@H](CNC(=O)OCc2ccccc2)C[C@H]2c3cccc4c3c(cn4C)C[C@@H]21 | x | 2% | -1% | 0% | x | x
CC(=O)[C@@H]1CC[C@@H]2[C@H]3CC[C@H]4C[C@@H](O)CC[C@]4(C)[C@@H]3C(=O)C[C@]21C | x | -2% | 0% | 1% | x | x
CN(N=O)c1ccc(O)c(O)c1 | 3% | -1% | 15% | 2% | 13µM* | 0%
CCCCCCCCCCCCCC(=O)O[C@H]1[C@@H](C)[C@@]2(O)[C@@H](C=C(CO)C[C@]3(O)C(=O)C(C)=C[C@@H]23)C2C(C)(C)[C@]21OC(C)=O (some centres undefined) | 4% | -2% | -3% | 0% | 31% | 0%
O=S1OCC2C(CO1)C1(Cl)C(Cl)=C(Cl)C2(Cl)C1(Cl)Cl (centres undefined) | -5% | x | x | -1% | -8% | -1%
O=C1CN=C(c2cccs2)c2c(sc3c2CCCC3)N1 | -2% | 1% | 3% | x | 6.3µM* | -1%
N[C@@H](Cc1cc(O)c(O)cc1O)C(=O)O | u | -3% | -7% | 2% | 6.3µM* | u
N[C@]1(C(=O)O)CC[C@@H](C(=O)O)C1 | x | 1% | -2% | 1% | x | x
CC[C@H](CO)NC(=O)[C@@H]1C=C2c3cccc4[nH]cc(c34)C[C@@H]2N(C)C1 | -6% | -3% | 7% | 2% | -3% | -13%
O=C(O)[C@@H]1[C@H](C(=O)O)[C@]2(Cl)C(Cl)=C(Cl)[C@@]1(Cl)C2(Cl)Cl | -2%[11.5 µM] | 3.2µM* | 2%[9.17 µM] | 1%[9.22 µM] | x | -3%[11.5 µM]
CCn1nc(-c2cccs2)nc2c(=O)n(C)c(=O)nc1-2 | 0.79µM* | 4% | 0% | 0%[57.5 µM] | -7% | u
C/C=C1\C[C@H](C)[C@](O)(CO)C(=O)OCC2=CCN3CC[C@@H](OC1=O)[C@@H]23 | x | -2%[9.22 µM] | 10% | x | x | x
NC(=O)CI | 4% | -1% | -2% | 2% | 25µM* | 2%
O=C1C=CC(=O)c2c(O)cccc21 | 20µM* | x | x | x | 13µM* | u

Bioassay records deposited in PubChem by National Center for Advancing Translational Sciences (NCATS).
